{
  "source": "ChEMBL document CHEMBL4513146",
  "about": "“CO-ADD screening of Karazin Kharkiv National University (Ukraine) compounds”",
  "note": "Potency and affinity values are given separately.",
  "data": [
    {"tested_on": "Klebsiella pneumoniae", "conditions": "Concentration 32 ug.mL-1;; ASSAY_TEST Inhibition of Bacterial Growth; detection method Absorption (OD600); MEDIA CAMHB; plate type 384well; NBS; CORNING #3640; time 18 hr", "units": {"Inhibition": "%"}, "values": [
      {"smiles": "Cc1cccc(NC(=O)CSc2nnc3c(=O)n(-c4ccccc4)ccn23)c1", "Inhibition": 3.26},
      {"smiles": "COc1ccc(N2CCN(C(=O)Cn3nc4ccc(S(=O)(=O)C(C)(C)C)nn4c3=O)CC2)cc1", "Inhibition": 18.13},
      {"smiles": "CCOC(=O)N1CCN(C(=O)CCc2nnc3c4cc(-c5ccc(F)cc5)nn4ccn23)CC1", "Inhibition": 12.38},
      {"smiles": "COc1ccccc1N1CCN(C(=O)CSc2nc3ccccc3n3c(C(C)C)nnc23)CC1", "Inhibition": 6.45},
      {"smiles": "COc1ccc(NC(=O)c2ccc3nn(CC(=O)Nc4cccc(SC)c4)c(=O)n3c2)cc1", "Inhibition": -1.25},
      {"smiles": "CC(C)c1nnc2c(SCC(=O)Nc3ccccc3Br)nc3ccccc3n12", "Inhibition": 12.82},
      {"smiles": "Cc1ccc(NC(=O)Cn2nc3c4cc(-c5ccc(C)c(C)c5)nn4ccn3c2=O)c(Cl)c1", "Inhibition": 13.54},
      {"smiles": "Cc1nnc2ccc(S(=O)(=O)N(Cc3cccc(F)c3)c3cccc(Cl)c3)cn12", "Inhibition": -2.92},
      {"smiles": "CCOc1ccc(N(Cc2cccc(F)c2)S(=O)(=O)c2ccc3nncn3c2)cc1", "Inhibition": 6.73},
      {"smiles": "COc1cc(NC(=O)Cn2nc3ccc(-c4ccc(Cl)cc4)nn3c2=O)cc(OC)c1", "Inhibition": 6.35},
      {"smiles": "Cc1nnc2c(SCC(=O)Nc3ccc4c(c3)OCCO4)nc3ccccc3n12", "Inhibition": 9.06},
      {"smiles": "COc1cc(OC)c(NC(=O)Cn2nc3ccc(Sc4cccc(F)c4)nn3c2=O)cc1Cl", "Inhibition": 2.02},
      {"smiles": "Cc1cc(C)cc(Nc2nc(C)cc3nn(CC(=O)NCc4ccco4)c(=O)n23)c1", "Inhibition": 10.95},
      {"smiles": "CCOc1ccc(NC(=O)Cn2nc3c4cc(-c5ccc(C)cc5)nn4ccn3c2=O)cc1", "Inhibition": 14.64}
    ]}
  ]
}
